Max response, outcome and Potency data for 18 compounds are collected here from PubChem BioAssay (NCATS).

Common to all, as to assay: Cytotoxic Profiling of Annotated Libraries Using Quantitative High-Throughput Screening (AID 1296008); also: nearly all actives have a fitted effect of over 60% in size
What all share (details): Five cell lines viability, CellTiter-Glo ATP luminescence, 48-72 h; max response: stronger effect = lower value

In one experiment the test system is CRL-7250. Summed up: (§1)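 Cytotoxicity was measured as CellTiter-Glo ATP luminescence, read after 10 min at room temperature. Compound treatment of the cells lasted 48 or 72 hr at 37 degrees Celsius in a qHTS format.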
Another experiment deals with HEK293. The gist of the method: as §1
Another experiment relates to HaCat. The gist of the method: as §1
A further experiment concerns KB-3-1. The gist of the method: as §1
The next experiment deals with NIH3T3. Summed up:
as §1

“And” between values parts separate entries of the source, which are not always exact repeats. Equal entries are not always repeated. Records with an inconclusive call do not appear. Values without a mark were called inactive. The source made the active and inactive calls. Calls follow the shape of the dose curve; as a rule, active = well fitted inhibition curve with a large enough effect; inconclusive = small, poorly fitted or top-dose-only effect; inactive = flat fitted curve, though single readings scatter. Where a SMILES comes first, the peptide text is derived from it. Bridges are numbered along the chain shown (N, C = ends). [ ]: non-standard residue; d: D form. The star is where a group is joined. X1 = CCC(C)C(N)C1=NC(C(=O)*)CS1; dOrn = NCCC[C@@H](N)C(=O)O
% is scaled to controls: 0 for no effect and ±100 for the full control effect; potency is read from the fitted curve at half-maximal effect.

Turning to `CC1=C2C(=O)O[C@@H](c3ccoc3)[C@]2(C)CCC1`, the max response with CRL-7250 was -4.96%; in the experiment with HEK293 it was -8.51% and 3.13%; in the experiment on HaCat, 0.193%; in the experiment on KB-3-1 it was 4.53%; in the experiment with NIH3T3 it was 0.635% and 0.0895%. The compound was called inactive with CRL-7250 and with KB-3-1.
Turning to `CC(C)[C@H]1CCC(CO)=C[C@@H]1/C=C(\CO)C(=O)O`, the figures for the max response in the experiment with CRL-7250, with KB-3-1 and in the experiment with NIH3T3 were -1.21%, 7.99% and -1.04%, respectively. Further, the outcome in the experiment with HEK293 and in the experiment with HaCat was inactive.
On to `CCOc1ccc(-c2ccc(Cn3c(CC(C)(C)C(=O)O)c(SC(C)(C)C)c4cc(OCc5ccc(C)cn5)ccc43)cc2)cn1`, for which the max response is -21.1% and -6.16% in the experiment on CRL-7250; -15.3% in the experiment on HEK293; -15.9% and -11.2% in the experiment with HaCat; -5.24% with KB-3-1; -6.34% in the experiment with NIH3T3. In addition, the outcome with HEK293 and in the experiment with KB-3-1 was inactive.
In the case of `CCC(C)C(N)C1=NC(C(=O)N[C@@H](CC(C)C)C(=O)N[C@H](CCC(=O)O)C(=O)N[C@H](C(=O)N[C@H]2CCCCNC(=O)[C@H](CC(N)=O)NC(=O)[C@@H](CC(=O)O)NC(=O)[C@H](Cc3cnc[nH]3)NC(=O)[C@@H](Cc3ccccc3)NC(=O)[C@H]([C@@H](C)CC)NC(=O)[C@@H](CCCN)NC2=O)[C@@H](C)CC)CS1` (some centres not stated) (X1-L[dE]IK[dOrn]I[dF]H[dD]N; lactam 4-C), the max response in the experiment with CRL-7250 is 2.99% and -28%; in the experiment with HEK293 it was -1.63% and -10.3%; in the experiment with KB-3-1 it was 8.49%; in the experiment on NIH3T3 it was 2.78%. The result with HaCat and in the experiment with KB-3-1 was inactive.
As for `N[C@H]1C[C@H]1c1ccc(-c2cccc(O)c2)cc1`, the max response with CRL-7250 was 0.175% and -10.6%; with HEK293, -29.8% and -17.5%; with HaCat, -1.19%; with NIH3T3 it was -6.35%. In addition, the compound was called inactive in the experiment on HaCat, with KB-3-1 and in the experiment on NIH3T3.
With `CC(C)(OC1OC(CO)C(O)C(O)C1O)C1CCC(O)(CO)C2CC(O)C(C)(O)C2C1` (configuration not stated), the max response was -5.53% with CRL-7250, 0.555% in the experiment with HaCat and 2.34% in the experiment on KB-3-1. Moreover, the compound was classed as inactive with HEK293 and in the experiment on NIH3T3.
Consider `CC(CCC1C(C(=O)O)=CC(=O)CC1(C)C)O[C@@H]1O[C@H](CO)[C@@H](O)[C@H](O)[C@H]1O` (some centres not stated), for which the max response in the experiment with CRL-7250 is 1.37%. Also, the result in the experiment with HEK293, with HaCat, with KB-3-1 and in the experiment on NIH3T3 was inactive.
Regarding `COc1cc(C(=O)OC[C@H]2O[C@H](O[C@@]3(CO)O[C@@H](CO)[C@H](O)[C@H]3O)[C@H](O)[C@@H](O)[C@@H]2O)ccc1O`, the max response is -10.5% in the experiment with CRL-7250, 2.76% in the experiment on HaCat, 4.87% in the experiment on KB-3-1 and 0.778% in the experiment on NIH3T3. Also, the outcome with HEK293 was inactive.
`COC1C=C([C@@H]2CC=C3[C@@]4(C)C(CC[C@]32C)[C@@]2(C)C=CC(=O)C(C)(C)C2C[C@H]4OC(C)=O)C(=O)O1` (some centres not stated): the outcome in the experiment on CRL-7250, in the experiment on HEK293, in the experiment with HaCat and in the experiment with NIH3T3 was inactive. Also, the max response in the experiment on KB-3-1 is -0.943%.
With `CC1CCC2C(C)(C)CC(C)(CO)C2(O)C1C(=O)O` (configuration not stated), the max response in the experiment on CRL-7250 was 0.69%; in the experiment on KB-3-1, 9.23%. Moreover, the result with HEK293, with HaCat and in the experiment on NIH3T3 was inactive.
As to `O=C(O)C[C@H](O)C[C@H](O)/C=C/c1c(C2CC2)nc2ccccc2c1-c1ccc(F)cc1`, the Potency with CRL-7250 was 0.731 µM (active); in the experiment with HEK293, 5.8 µM (active); with HaCat, 7.31 µM (active); with KB-3-1, 4.61 µM (active); with NIH3T3, 14.6 µM (active).
On to `C=CC(C)(O)CC/C=C(\C)C(=O)OC1CC2(C(=O)O)CCC3(C)C(=CCC4C5(C)CCC(OC6OC(COC7OCC(O)C(O)C7O)C(O)C(OC7OCC(O)C(O)C7O)C6OC6OC(CO)C(O)C(O)C6OC6OCC(O)C(O)C6O)C(C)(C)C5CCC43C)C2CC1(C)C` (configuration not stated), for which the max response in the experiment on CRL-7250 was 0.69%; in the experiment with NIH3T3, 1.8%. For the same compound, the result in the experiment with HEK293, in the experiment on HaCat and with KB-3-1 was inactive.
With `COC12CC3C(C(C)C1=CC(=O)O2)C(O)C(OC(C)=O)C1C(C)(C)C(OC(C)=O)CCC31C` (configuration not stated), the max response in the experiment on CRL-7250 was 0.349%; in the experiment with HaCat, -18.1%. The result in the experiment on HEK293, with KB-3-1 and in the experiment on NIH3T3 was inactive.
Take `CC1=CC(=O)CC(C)(CO[C@@H]2O[C@H](CO)[C@@H](O)[C@H](O)[C@H]2O)C1(O)/C=C/C(C)=C/C(=O)O` (some centres not stated): the compound was called inactive in the experiment on CRL-7250, in the experiment with HEK293, with KB-3-1 and in the experiment with NIH3T3. In the experiment with HaCat, the max response is -0.434%.
As for `C=CC1C(O[C@@H]2O[C@H](CO)[C@@H](O)[C@H](O)[C@H]2O)OC=C(C(=O)OC)C1CC(=O)O` (some centres not stated), the result in the experiment on CRL-7250, in the experiment on HEK293 and in the experiment on HaCat was inactive. The max response in the experiment on KB-3-1 was 9.2%; with NIH3T3 it was 3.11%.
For the compound `CCc1c(CC(N)=O)c2cc(OCCCP(=O)(O)O)ccc2n1Cc1ccccc1`, the max response is -8.49% in the experiment with CRL-7250 and -4.64% in the experiment on NIH3T3. Moreover, the call in the experiment on HEK293, in the experiment with HaCat and in the experiment with KB-3-1 was inactive.
On to `C/C=C1\[C@H](O[C@@H]2O[C@H](CO)[C@@H](O)[C@H](O)[C@H]2O)OC=C(C(=O)OC)[C@H]1CC(=O)OC`, for which the compound was called inactive in the experiment on CRL-7250, with HEK293, in the experiment with HaCat and with NIH3T3. In the experiment on KB-3-1, the max response was 5.8%.
For `COc1cc([C@H]2OC[C@]3(OC(C)=O)[C@@H](c4ccc(O[C@@H]5O[C@H](CO)[C@@H](O)[C@H](O)[C@H]5O)c(OC)c4)OC[C@H]23)ccc1O`, the call in the experiment on CRL-7250, in the experiment on HEK293, in the experiment on HaCat and with KB-3-1 was inactive. Besides, in the experiment with NIH3T3, the max response is 4.83%.
